Test results taken from PubChem BioAssay (NCI).
The panel holds about 83,000 compounds, 20% with a hit somewhere; the sample as a whole holds those more often.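 In brief: 96-well plates, 48 h treatment, single concentration, percent growth endpoint.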 Unmarked numbers belong to inactive results. The source made the active and inactive calls.

System: PC-3 prostate
Experiment: NCI-60 one-dose screen, 48 h (100 = growth as untreated, 0 = no growth, -100 = all killed)
Settings: 10 µM unless noted
Procedure: Growth inhibition of the PC-3 human tumor cell line is measured as a screen for anti-cancer activity. Cells are grown in 96 well plates and exposed to the test compound for 48 hours. Compounds are tested at a single concentration, which is 10^-5 M for most compounds. The reported endpoint is percent growth (GI% or GIPRCNT), where numbers from 0 - 100% represent growth inhibition, and numbers from -100% - 0 represent cell death. For example, a value of 40 represents 60% growth inhibition. A value of 0 means no net growth occurred over the course of the experiment. A value of -40 indicates 40% of cells at the beginning of the experiment died by the end of the experiment. A value of -100 means all cells are dead at the end of the experiment.
NCI-60 Human Tumor Cell Lines Screen was performed using the standard one-dose NCI protocol, which is described in more detail at https://dtp.cancer.gov/discovery_development/nci-60/default.htm.
Compounds with GIPRCNT values below 10 were considered active. Activity score was based on GIPRCNT using the following formula: […]
Score is 0 for GIPRCNT values of 100 or above, 50 for GIPRCNT values of 0, and 100 for GIPRCNT values of -100.

SMILES | growth
CC(=O)Nc1ccc2c(c1)Cc1c(F)c(F)c(F)c(F)c1-2 | 81.9%
COc1ccc(COC(C)=O)cc1 | 95.3%
Clc1ccc(-n2cnc3c(Cl)ncnc32)cc1Cl | 110%
CC/C(=C\c1ccc(N(C)C)cc1)c1ccncc1 | 65.4%
CN1CCN(Cc2ccc(NC(=O)c3[nH]ncc3Nc3ccnc4ccnn34)cc2)CC1 | 55.9%
COc1ccc2c(c1)/C(=C\c1c[nH]c3ccc(F)cc13)C(=O)N2 | 84%
CCCCCCCCCCSc1ncnc2nc[nH]c12 | 79.8%
CCC1(c2ccccc2)Oc2ccccc2-n2c(C#N)c3ccccc3c2C1=O (stereo not given) | 93.8%
COc1ccc2c(c1)C(=O)/C(=C/c1ccc([N+](=O)[O-])s1)O2 | -15.7% (active)
CN1C(=O)/C(=C/c2nc(-c3cccc(F)c3)n3ccccc23)c2ccccc21 | 81.6%
O=C(Nc1cccc(-n2cc(-c3ccncc3)c(-c3ccc(O)c(Cl)c3)n2)c1)Nc1ccc(Cl)c(C(F)(F)F)c1 | -22.6% (active)
O=C1C[C@@H]2/C(=C(O)\C=C\c3ccccc3)C(=O)C=C[C@@H]2O1 | 37.8%
O=[N+]([O-])c1ccc(Oc2cccc(C(F)(F)F)c2)c([N+](=O)[O-])c1 | 88.9%
CCCc1cccc(CCC)c1O | 100%
O=C(Nc1ccncc1)C(=O)c1cn(S(=O)(=O)c2cccc(F)c2)c2ccccc12 | 47%
Cn1cc(-c2csc(-c3c[nH]c4ncccc34)n2)c2cc(F)cnc21 | 69.1%
O=C(CCc1nnc2sc(-c3ccc(Cl)cc3Cl)nn12)c1nc2ccccc2[nH]1 | -38.5% (active)
O=C(CCc1nnc2sc(Cc3ccccc3Cl)nn12)c1nc2ccccc2[nH]1 | 85.5%
CCC1=C(c2ccc(OC)cc2)C(C)(C)Oc2c1ccc(O)c2CN1CCCC1 | 47.1%
CCOC(=O)C(C(C)=O)c1nc2sc3cc(Cl)ccc3n2c(=N)c1C#N (stereo not given) | 72.5%

SMILES | growth
COc1cc(C2CC(c3ccc(C)cc3)=NN2C(C)=O)ccc1Oc1ccnc2cc(Cl)ccc12 (stereo not given) | 67.9%
Cc1cccc(Cl)c1NC(=O)c1ccc2nc(NC(=O)NC3CC(C)(C)NC(C)(C)C3)sc2c1 | 66.3%
Nc1cc(Cl)c(S(N)(=O)=O)cc1S(N)(=O)=O | 106%
ClC1C2CC(c3ccccc32)C1Cl (stereo not given) | 104%
COc1ccc2nc(NC(=O)c3cc(-c4ccc(F)cc4)n4nc(-c5ccccc5)cc4n3)sc2c1 | 63.7%
O=C(/C=C/c1cc2ccccc2[nH]c1=O)c1ccc(O)cc1 | 10.5%
C=C1CC[C@@H]2[C@](C)(COC(C)=O)[C@H](OC(C)=O)CC[C@@]2(C)[C@@H]1CC(Nc1ccc(S(=O)(=O)Nc2cc(C)on2)cc1)C1=CCOC1=O (stereo not given in full) | 70.8%
O=c1ccn(C2CCCO2)c(=O)[nH]1 (stereo not given) | 105%
Cc1nn(-c2ccc(Cl)cc2)c2nc3c(nc12)C(=O)c1ccccc1-3 | 54.9%
Cc1ccc(C(O)C2=CC(=O)c3ccccc3C2=O)cc1 (stereo not given) | 89.4%
Cn1c(=O)c2nc(SCc3ccccc3)n(C)c2n(C)c1=O | 102%
Clc1ccc2c(Nc3ccc4oc(NCCN5CCCC5)nc4c3)ccnc2c1 | 79.9%
O=C1/C(=N/O)CCc2ccccc21 | 59.8%
C=CC1=C(C(=O)O)N2C(=O)[C@@H](NC(=O)/C(=N\O)c3csc(N)n3)[C@H]2SC1 (stereo in doubt) | 95.3%
ClC1=C(Cl)C(Cl)=C(Cl)C1=Cc1ccc(Cl)cc1 | -36.1% (active)
N#Cc1c2ccccc2c2n1-c1ccccc1OC(c1ccccc1)C2=O (stereo not given) | 32.1%
CN(C)c1ccc(/C=C\c2ccnc3ccccc23)cc1 | 67.3%
Cc1cc(NCCCNc2ccnc3cc(Cl)ccc23)nc(N2CCN(C)CC2)n1 | 51.5%
CCCCCCCCCCCCCCCCN=C(CC(=O)O)C(=O)O | 91.9%
COc1c(C)c2c(c(O)c1C/C=C(\C)CCC(=O)OCCN1CCOCC1)C(=O)OC2 | 23.2%
